Assay results reported in ChEMBL document CHEMBL3433997, “St. Jude Leishmania screening dataset” (2016).

Assays:
Type in all cases: functional
[1] = target: Solute carrier family 2, facilitated glucose transporter member 1 (Homo sapiens) (UniProt P11166); assay: ST_JUDE_LEISH: Cytotoxicity at 2uM final concentration against transgenic Leishmania Mexicana promastigotes LmGLUT1 that are glucose transport deficient and complemented with the human glucose transporter GLUT1. Activity is measured by DNA content using SYBR green in vitro
[2] = target: Hexose transporter 1 (Plasmodium falciparum) (UniProt O97467); assay: ST_JUDE_LEISH: Cytotoxicity at 2uM final concentration against transgenic Leishmania Mexicana promastigotes LmPfHT that are glucose transport deficient and complemented with the Plasmodium falciparum hexose transporter. Activity is measured by DNA content using SYBR green in vitro
[3] = target: Glucose transporter (Leishmania mexicana) (UniProt O61059); assay: ST_JUDE_LEISH: Cytotoxicity at 2uM final concentration against transgenic Leishmania Mexicana promastigotes LmGT2 that are glucose transport deficient and complemented with the L. Mexicana glucose transporter 2. Activity is measured by DNA content using SYBR green in vitro

Solute carrier family 2, facilitated glucose transporter member 1 (Homo sapiens), sequence (P11166 whole entry): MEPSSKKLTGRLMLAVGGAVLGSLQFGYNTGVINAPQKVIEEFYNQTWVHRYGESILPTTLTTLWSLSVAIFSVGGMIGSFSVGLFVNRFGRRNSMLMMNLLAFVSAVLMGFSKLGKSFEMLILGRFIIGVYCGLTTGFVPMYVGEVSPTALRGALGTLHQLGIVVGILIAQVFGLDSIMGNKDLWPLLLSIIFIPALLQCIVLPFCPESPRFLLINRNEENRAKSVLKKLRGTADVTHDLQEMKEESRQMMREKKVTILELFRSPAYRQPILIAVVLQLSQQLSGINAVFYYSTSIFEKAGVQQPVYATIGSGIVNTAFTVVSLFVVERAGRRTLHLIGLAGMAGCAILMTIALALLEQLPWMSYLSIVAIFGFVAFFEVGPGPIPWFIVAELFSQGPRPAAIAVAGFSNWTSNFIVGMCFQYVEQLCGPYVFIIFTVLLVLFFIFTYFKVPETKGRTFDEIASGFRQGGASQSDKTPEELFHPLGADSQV

## O=C(NCc1ccc(Cl)c(Cl)c1)c1cccc(C2CCCN(Cc3ccc4[nH]cnc4c3)C2)c1 (centres undefined)
[1]
  inhibition: 0.36%
[2]
  inhibition: 2.01%
[3]
  inhibition: -0.63%

## O=C(Nc1cccc(CN2CCCN(Cc3ccsc3)CC2)c1)c1ccc(Cl)c(Cl)c1
[1]
  inhibition: 4.04%
[2]
  inhibition: 2.57%
[3]
  inhibition: -2.87%

## CN(C)C(=O)CCCn1c(CNCCCNc2cc(=O)c3ccccc3[nH]2)cc2c(Cl)cc(Cl)cc21
[1]
  inhibition: 0.57%
[2]
  inhibition: 2.54%
[3]
  inhibition: 2%

## CCCCNCC(O)COc1ccccc1-c1ccc(N/N=C/c2cccc3ccccc23)nn1 (centres undefined)
[1]
  inhibition: 3.78%
[2]
  inhibition: 3.6%
[3]
  inhibition: 1.78%

## CN1CCN(CCCN(Cc2ccc(-c3ccc(CNCc4ccc5c(c4)OCO5)cc3)cc2)C(=O)CCC2CCCC2)CC1
[1]
  inhibition: 4.67%
[2]
  inhibition: 7.78%
[3]
  inhibition: 1.18%

## Cc1cccc2nc(-c3ccc(-c4cccc(CNCC5CCCO5)c4)cc3)[nH]c12 (centres undefined)
[1]
  inhibition: 12.7%
[2]
  inhibition: 10.1%
[3]
  inhibition: 8.96%

## Cc1nc2ccc3nc(NC(=O)c4ccno4)sc3c2s1
[1]
  inhibition: 1.74%
[2]
  inhibition: 1.13%
[3]
  inhibition: -1.31%

## CCOC(=O)c1ccc(NC(=O)Nc2cccc(-c3cccc(-c4nc5cc(F)ccc5[nH]4)c3)c2)cc1
[1]
  inhibition: 0.68%
[2]
  inhibition: 2.75%
[3]
  inhibition: 3.67%

## Cc1cc(Nc2ccncc2)n2nc(C)c(-c3ccc(Cl)cc3)c2n1
[1]
  inhibition: 11.6%
[2]
  inhibition: 9.35%
[3]
  inhibition: 8.71%

## CN/C(=C\[N+](=O)[O-])NCCSCc1cc(C)c(CN(C)C)s1
[1]
  inhibition: 5.43%
[2]
  inhibition: 5.21%
[3]
  inhibition: 5.98%

## Cn1nc(-c2ccc(NC(=O)Nc3ccc4ccccc4c3)c(F)c2)c2cnc(NCCN3CCOCC3)nc21
[1]
  inhibition: 5.52%
[2]
  inhibition: 4.79%
[3]
  inhibition: 1.17%

## COc1cccc(C=Cc2nc(=O)c3ccccc3o2)c1OC
[1]
  inhibition: 4.18%
[2]
  inhibition: 0.32%
[3]
  inhibition: 0.45%

## c1ccc(-c2nc(Nc3nc4ccccc4[nH]3)[nH]c2-c2ccccc2)cc1
[1]
  inhibition: 10.8%
[2]
  inhibition: 6.74%
[3]
  inhibition: 4.43%

## CN1CCC(c2cc3c(cc2Br)CCN3C(=O)Nc2ccc(-c3ccncc3)c(Cl)c2)CC1
[1]
  inhibition: 0.33%
[2]
  inhibition: 1.09%
[3]
  inhibition: 0.25%

## CC(C)(C)c1ccc(CN2CCC(NC(=O)c3ccc(-c4cccc(C(F)(F)F)c4)s3)CC2)cc1
[1]
  inhibition: 1.56%
[2]
  inhibition: -0.78%
[3]
  inhibition: -5.64%

## COc1cc(-c2cc(-c3ccc(OCCN(C)C)cc3)[nH]c2-c2ccncc2)ccc1Cl
[1]
  inhibition: 0.75%
[2]
  inhibition: 0.72%
[3]
  inhibition: 2.28%

## Cc1ccccc1C1CCN(C2CCC(NC(=O)/C=C/c3cccc(Cl)c3)CC2)CC1 (centres undefined)
[1]
  inhibition: -2.09%
[2]
  inhibition: -2.1%
[3]
  inhibition: -3.2%

## O=c1c(NCCCN(Cc2ccc(F)cc2)c2ccccn2)c(NCc2cccnc2)c1=O
[1]
  inhibition: 1.33%
[2]
  inhibition: 1.81%
[3]
  inhibition: 1.65%
